Experimental data published in PubChem BioAssay (NCI).
Compounds without any hit were thinned out: in the full panel of roughly 83,000, 20% have a hit.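 Interpretation: 100, growth as untreated; towards 0, rising growth inhibition; 0, no net growth; 0 to -100, cell death. Compounds scoring below 10 were considered active.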 Calls of active or inactive are those of the source.

Tests used:
Assay in all cases: NCI-60 one-dose screen, 48 h (100 = growth as untreated, 0 = no growth, -100 = all killed)
Conditions in all cases: 10 µM unless noted
SK-MEL-2 melanoma = tested on: SK-MEL-2 melanoma
EKVX NSCLC = tested on: EKVX NSCLC
SN12C renal = tested on: SN12C renal
UO-31 renal = tested on: UO-31 renal
TK-10 renal = tested on: TK-10 renal
ACHN renal = tested on: ACHN renal
CAKI-1 renal = tested on: CAKI-1 renal
A498 renal = tested on: A498 renal
CCRF-CEM leukemia = tested on: CCRF-CEM leukemia
MOLT-4 leukemia = tested on: MOLT-4 leukemia

Measured: growth

COc1cc2c(cc1O)CCc1cc(O)cc(OC)c1-2
inactive: SK-MEL-2 melanoma 88.6% | EKVX NSCLC 92.7% | SN12C renal 89.4% | UO-31 renal 95.3% | TK-10 renal 126% | ACHN renal 95.4% | CAKI-1 renal 94.8% | A498 renal 79.4% | CCRF-CEM leukemia 70.7% | MOLT-4 leukemia 74.7%

C(=N\Nc1nnn(Cc2ccccc2)n1)/c1ccccc1
inactive: SK-MEL-2 melanoma 34% | EKVX NSCLC 57.6% | SN12C renal 67.5% | UO-31 renal 61.2% | TK-10 renal 76.6% | ACHN renal 67.2% | CAKI-1 renal 95.2% | A498 renal 38.2% | CCRF-CEM leukemia 35% | MOLT-4 leukemia 38.2%

COc1ccc2nc3cc(Cl)ccc3c(NCCNCC(O)CO)c2c1 (stereo not given)
inactive: SK-MEL-2 melanoma 27.9% | EKVX NSCLC 42% | UO-31 renal 48.9% | TK-10 renal 32.3% | ACHN renal 26.8% | CAKI-1 renal 71.9% | CCRF-CEM leukemia 25% | MOLT-4 leukemia 12.7%
active: SN12C renal 5.37% | A498 renal 8.45%

O=C1C(Cl)=C(Cl)C(=O)c2c1nc1n2CCCC1
inactive: SK-MEL-2 melanoma 88.1% | EKVX NSCLC 95.9% | SN12C renal 96.5% | UO-31 renal 88.8% | TK-10 renal 60% | CAKI-1 renal 100% | A498 renal 76.2% | CCRF-CEM leukemia 11.7%
active: ACHN renal -8.54% | MOLT-4 leukemia 9.16%

Fc1ccc(Cc2ccc(F)cc2)cc1
inactive: SK-MEL-2 melanoma 111% | EKVX NSCLC 105% | SN12C renal 95.7% | UO-31 renal 79.7% | TK-10 renal 101% | ACHN renal 104% | CAKI-1 renal 94.8% | A498 renal 99.7% | CCRF-CEM leukemia 107% | MOLT-4 leukemia 94.5%

Cc1cc2cc3cc(C)c(N(C)C)cc3[n+](C)c2cc1N(C)C
active: SK-MEL-2 melanoma -22% | TK-10 renal -17.4%
inactive: EKVX NSCLC 52% | SN12C renal 10.7% | UO-31 renal 62.1% | ACHN renal 43.8% | CAKI-1 renal 47.2% | A498 renal 56.9% | CCRF-CEM leukemia 13% | MOLT-4 leukemia 33.9%

CNCc1cccc2c1OCCOCCOCCN(C)S(=O)(=O)c1ccc(cc1)-c1cnc(N)c(n1)C(=O)N2
active: CCRF-CEM leukemia -23.6% | MOLT-4 leukemia 0.352%
inactive: SK-MEL-2 melanoma 56.7% | EKVX NSCLC 43.6% | SN12C renal 37% | UO-31 renal 36.5% | TK-10 renal 53.3% | ACHN renal 22.1% | CAKI-1 renal 44.6% | A498 renal 36.7%

CCCCCC(=O)Oc1ccc(/C(=C(\C)c2ccccc2)c2ccc(OCCN(CC)CC)cc2)cc1
inactive: SK-MEL-2 melanoma 87.6% | EKVX NSCLC 92.5% | SN12C renal 79.8% | UO-31 renal 48.4% | TK-10 renal 74.6% | ACHN renal 87.9% | CAKI-1 renal 99.7% | A498 renal 84.8% | CCRF-CEM leukemia 63.9% | MOLT-4 leukemia 46.1%

Clc1ccc(-c2nnc(COc3ccccc3Cl)o2)cc1
inactive: SK-MEL-2 melanoma 99.1% | EKVX NSCLC 86.9% | SN12C renal 97.8% | UO-31 renal 77.5% | TK-10 renal 69.9% | ACHN renal 22.7% | CAKI-1 renal 84.3% | A498 renal 98.7% | CCRF-CEM leukemia 92% | MOLT-4 leukemia 90.5%

O=C1C[C@H](Sc2nc(-c3ccc(F)cc3)cc(C(F)(F)F)n2)[C@H]2CO[C@@H]1O2
inactive: SK-MEL-2 melanoma 107% | EKVX NSCLC 107% | SN12C renal 92.4% | UO-31 renal 88.3% | TK-10 renal 99.2% | ACHN renal 88.9% | CAKI-1 renal 81.5% | A498 renal 105% | CCRF-CEM leukemia 51.1% | MOLT-4 leukemia 78.3%

C[C@@]1(N2C(=O)OC[C@@H]2c2ccccc2)C(=O)N([C@H](CC(=O)N2CCC(N3CCCCC3)CC2)C(=O)NCc2cccc(C(F)(F)F)c2)[C@@H]1/C=C/c1ccccc1
inactive: SK-MEL-2 melanoma 64.8% | EKVX NSCLC 71.7% | SN12C renal 74.3% | UO-31 renal 57.8% | TK-10 renal 79.1% | ACHN renal 75.2% | CAKI-1 renal 82.8% | A498 renal 52.3% | CCRF-CEM leukemia 42.6% | MOLT-4 leukemia 10.7%

c1ccc2c(Nc3cccc4ccccc34)cccc2c1
inactive: SK-MEL-2 melanoma 38.6% | EKVX NSCLC 78.1% | SN12C renal 58.8% | UO-31 renal 41.3% | TK-10 renal 81.3% | ACHN renal 79.1% | CAKI-1 renal 40.3% | A498 renal 81.2% | CCRF-CEM leukemia 59.8% | MOLT-4 leukemia 30.5%

CC(C)[C@@H]1CC[C@]2(C(=O)NCCCCN=C(N)N)CC[C@]3(C)[C@H](CC[C@@H]4[C@@]5(C)CCC(=O)C(C)(C)[C@@H]5CC[C@]43C)[C@@H]12
inactive: SK-MEL-2 melanoma 83.3% | EKVX NSCLC 81.5% | SN12C renal 60.7% | UO-31 renal 82.6% | TK-10 renal 88.7% | ACHN renal 79.6% | CAKI-1 renal 96.7% | A498 renal 111% | CCRF-CEM leukemia 37.6% | MOLT-4 leukemia 38.6%
